Test results reported in the supplement of paper PMC12632987.

B1: usp_38_diff_out_5_91_615 (protein)
chain: EERRKELIKKAKEAAKKLKEAAELLEKGEDYTKEIEEAIKLYKELAEALAGGNARERRLSLTAAGAAIALEKLDEYPKELQIAMLKAHAEVTKQMAEELE
B2: usp_38_diff_out_5_80_613 (protein)
chain: SLLEEARRLAEEALKAEDLETFEELLKQLVETVRRAAEEALERGTLDETVRELSGILLELDKEVRKSSNKEKKKLAKEYLNQAVDVLAAAELRALEREAA
B3: usp_38_diff_out_9_42_625 (protein)
chain: MKELEEKREETLKLIAEAGRYVDEVIERLAKLDPELARELRREAAEAHDKIVELTQEANKYYLAGEETKEEFLAKLDEIKKIVDELRKRAEELLAAAEAA
B4: usp_38_diff_out_5_91_616 (protein)
chain: EEERKKIIEKAEELARLLKEAAELLEKGEDYTENIKRAIKLAEELAKALAGGDARERRLSLTFAGLAEALKEIENYPKELQIAMLKAHADVAEEAAELLK
B5: usp_38_diff_out_5_164_611 (protein)
chain: EVERIREEFEARADATLAALRALLAQARADPATARAALAQAEALVDDLADFYVEAVEEVNEADPSKVEEFLREASRRLEELSALVAELRALARAQAEAEA
B6: usp_38_diff_out_5_91_618 (protein)
chain: AEARAEQIRLAEEAARLLEEAARRLEAGEDYTADVERAIALFRELAAALAGGDARQRRLSLTAAGLALALEELPRYSRELQIAMLRAHADVARAMAEELR
B7: usp_38_diff_out_5_164_608 (protein)
chain: GVEEALEELRKIREELEKKLKELLEKAKENPEKLEEYKKEITKAMDEAIDKMNEITTRALEAHPERAEEILREYDEEVTKMLKEYNEVMEKLKKLEEEYK
B8: usp_38_diff_out_9_42_629 (protein)
chain: RKELEERLLELIRETGEVLREAEEVLRELREVDPEAARRFRREVAELLDKIDDKLLKAQRLLLQDESKYPEAQAALDEAERLVEELRRLAEEWRRRLKER
B9: usp_38_diff_out_5_164_606 (protein)
chain: MVEEALKRMEEIAKELEAKLKALLAEAKKNPAKLAEYEKQITDATNEALDELNEITTKALEANPEKADEILEHYDRVVTRMLTAYNAAKAELAALKKEAA
B10: usp_38_diff_out_5_91_623 (protein)
chain: AERREEAVRLAKEAAEYLKKAAELLEAGEDYTEEIKRAREALTRAAELLAKGNAREQRLALTAAGMAEALDELPRYSKELQIAMLKELADVAKELAEQLA
B11: usp_38_diff_out_5_164_609 (protein)
chain: MVEEKLKEMEEIRDETIEKLDELLEEAKKNPEKLEEIKKEINELTEEAIDKMNELTTEALEADPERAEEILKHYDELMTELLTHKKEVLEEIEKLKKEKE
B12: usp_38_diff_out_5_164_612 (protein)
chain: AVEAIRAEFEAAADAALAELKALLAEAKADPSKVEEKLKEAEAVLDELLDLLVEATERVAEEDPSQVEAFLREADARLEELLGIIAEIRELARKVREAKA
B13: usp_38_diff_out_5_164_610 (protein)
chain: GVEELLKEMEEIKKETLEKLDKLLEEAKKNPEKLDEYKKEINELTNEAIDKMNELTTEALELDPERAEEILRHYDEIMTELLTHKQKVLDEIEKLKKEKE
B14: usp_38_diff_out_5_91_617 (protein)
chain: EEERRRLIELAEEAAELLKKAAELLEKGEDYTEAVKKAIELLKELAKLLAGGDSRERRLSLTAAGMAEALEELDKYPKELQIAMLKAMADVAKEMAEQLR
B15: usp_38_diff_out_9_172_624 (protein)
chain: DLESKRFKIQWLLADAIDLLQKIAKKADEENKKKLIEAAMLLLKASQLVVEGGDKEEILKLLEEAKKLVKELAKKDPKNKKELEEAIKLIEEAIKLVKEL
B16: usp_38_diff_out_5_91_614 (protein)
chain: EERRKKLIEKAEEAAKKLEEAAKRLEAGEDYTKDIEEAIELYREIAAALADGDARERRLSLTAAGMALALEKLGEYPKDLQIAMLKAHADVAKEMAEQLK
B17: usp_38_diff_out_5_91_621 (protein)
chain: EERRKELIKLAEEAAKLLEKAAELLEKGEDYTEAIKKAIELYKKLAEELKGGGPRERRLSLTAAGAAIALEELPKYSKELQIAMLKELADVTKELAEELK
B18: usp_38_diff_out_5_164_607 (protein)
chain: GVEEALKELEKTAEELKKKLKELLEEAKKNPEKLDEYKKKITEAVNEAIDKINEITTKALEAHPEQADEILRHYDEVVTEMLTEYNAALEELEKLKKEAA
B19: usp_38_diff_out_5_91_622 (protein)
chain: EETRKEAVKLAKEAAEALKKAAELLEKGEDYTEELKKAYEALTKLAELLAKGDAREQRLALTAAGIAEALKELPRYPKELQIAMLKELADVAKELAEQLE

Target: T1, USP38, Q8NB14
T1 chain: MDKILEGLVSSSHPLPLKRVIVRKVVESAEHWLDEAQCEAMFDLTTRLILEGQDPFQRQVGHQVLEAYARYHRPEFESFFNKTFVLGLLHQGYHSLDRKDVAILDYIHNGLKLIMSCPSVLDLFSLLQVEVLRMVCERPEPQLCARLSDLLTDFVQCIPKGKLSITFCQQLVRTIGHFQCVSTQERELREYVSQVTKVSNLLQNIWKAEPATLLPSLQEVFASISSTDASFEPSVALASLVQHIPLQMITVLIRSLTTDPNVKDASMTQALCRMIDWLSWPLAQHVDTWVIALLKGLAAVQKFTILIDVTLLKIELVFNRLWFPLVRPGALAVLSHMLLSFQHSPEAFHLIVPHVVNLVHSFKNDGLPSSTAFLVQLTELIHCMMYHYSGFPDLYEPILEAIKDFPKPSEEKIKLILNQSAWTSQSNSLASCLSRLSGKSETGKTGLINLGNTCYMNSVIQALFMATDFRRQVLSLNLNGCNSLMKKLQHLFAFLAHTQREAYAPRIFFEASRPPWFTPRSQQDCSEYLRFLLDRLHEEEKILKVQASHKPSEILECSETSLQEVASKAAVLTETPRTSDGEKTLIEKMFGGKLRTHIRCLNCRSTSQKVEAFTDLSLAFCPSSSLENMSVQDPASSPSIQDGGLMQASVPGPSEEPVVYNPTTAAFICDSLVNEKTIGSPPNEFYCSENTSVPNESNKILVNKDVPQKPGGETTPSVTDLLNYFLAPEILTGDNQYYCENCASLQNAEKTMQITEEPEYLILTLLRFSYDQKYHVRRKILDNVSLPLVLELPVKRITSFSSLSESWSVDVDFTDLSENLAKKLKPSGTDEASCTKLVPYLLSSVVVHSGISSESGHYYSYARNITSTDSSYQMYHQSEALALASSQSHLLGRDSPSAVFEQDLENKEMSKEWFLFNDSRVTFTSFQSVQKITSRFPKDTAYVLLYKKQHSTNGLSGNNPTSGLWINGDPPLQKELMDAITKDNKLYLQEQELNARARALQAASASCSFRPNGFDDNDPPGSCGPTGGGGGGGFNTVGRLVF
Test: median log2 fold change of GCK-ALFA target abundance (FLAG IP / Myc IP barcode read proportion) (log2 ratio); each designed protein is fused to an ALFA-tag nanobody in HEK293 cells to bring the named protein to FLAG-tagged glucokinase (GCK); Myc marks an untargeted standard; higher = target protein stabilised (more abundant)
Conditions: target protein: 3xFLAG-MCP-GCK-ALFA reporter; HEK293 landing pad (RPLP)
Outline: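 Sequencing of reverse-transcribed, amplified circular RNA barcodes from anti-FLAG and anti-Myc immunoprecipitates provided the readout for an ALFA-nanobody-fused binder library recombined into HEK293 landing-pad cells. Those cells were induced with 2 μg mL^−1 doxycycline, transfected with a plasmid expressing a FLAG-tagged target and a Myc-tagged standard, and lysed after 48 h. Target abundance is the per-binder median log2 ratio of FLAG to Myc barcode read proportions. Only barcodes at a proportion of ≥10^−7 in both replicates and binders with ≥3 barcodes per replicate were kept, with a 10^−6 pseudocount added before the two replicates were pooled.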
B1 was tested, and the “median log2 fold change” value was 0.0701.
With B2 the “median log2 fold change” value was -0.169.
For B3, the “median log2 fold change” value was 0.146.
For B4, the “median log2 fold change” value was 0.153.
B5 was tested, and the “median log2 fold change” value was -0.198.
With B6 the “median log2 fold change” value was 0.0905.
In the case of B7, the “median log2 fold change” value is reported as 0.0441.
With B8 the “median log2 fold change” value was -0.63.
In the case of B9, the “median log2 fold change” value is reported as -0.164.
For B10, the “median log2 fold change” value was 0.1.
With B11 the “median log2 fold change” value was 0.206.
In the case of B12, the “median log2 fold change” value is reported as -0.239.
For B13, the “median log2 fold change” value was -0.17.
In the case of B14, the “median log2 fold change” value is reported as 0.486.
With B15 the “median log2 fold change” value was -0.076.
B16 was tested, and the “median log2 fold change” value was 0.105.
In the case of B17, the “median log2 fold change” value is reported as 0.214.
With B18 the “median log2 fold change” value was -0.164.
For B19, the “median log2 fold change” value was 0.0965.
